Test results: the supplement of paper PMC8371130
Structures can show the parent of a compound that is named as a salt.

Test system: HL-1
Assay: relative cell viability (CellTiter-Glo) vs DMSO control (% of DMSO control); higher = more viable cells
Outline: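 Cell viability, normalised to vehicle-treated control cells, was read by CellTiter-Glo luminescence. For this, HL-1 mouse atrial cardiomyocytes were plated at 1000 cells per well in 384-well plates alongside compounds at 40, 200, 1000 or 5000 nM in 0.01% DMSO. After a day, plates either spent 48 h in a hypoxic workstation at 1% O2 and then 24 h reoxygenating in a normal incubator, or remained in normoxia for the same period.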

[1] = oxygen condition: hypoxia 48 h (1% O2) + reoxygenation 24 h, 40 nM
[2] = oxygen condition: hypoxia 48 h (1% O2) + reoxygenation 24 h, 200 nM
[3] = oxygen condition: hypoxia 48 h (1% O2) + reoxygenation 24 h, 1000 nM
[4] = oxygen condition: hypoxia 48 h (1% O2) + reoxygenation 24 h, 5000 nM
[5] = oxygen condition: normoxia 72 h, 40 nM
[6] = oxygen condition: normoxia 72 h, 200 nM
[7] = oxygen condition: normoxia 72 h, 1000 nM
[8] = oxygen condition: normoxia 72 h, 5000 nM

| Structure (SMILES) | relative cell viability [1] | relative cell viability [2] | relative cell viability [3] | relative cell viability [4] | relative cell viability [5] | relative cell viability [6] | relative cell viability [7] | relative cell viability [8] |
| --- | --- | --- | --- | --- | --- | --- | --- | --- |
| O=C1c2c(O)ccc(O)c2C(=O)c2c(NCCNCCO)ccc(NCCNCCO)c21 [Mitoxantrone Hydrochloride] | 4.78 | 4.55 | 5.93 | 3.1 | 4.75 | 4.41 | 3.59 | 3.38 |
| Cc1ccc(C)c(OCCCC(C)(C)C(=O)O)c1 [Gemfibrozil] | 98.5 | 104 | 101 | 103 | 102 | 113 | 106 | 106 |
| NCCC(O)(P(=O)(O)O)P(=O)(O)O [Pamidronate Disodium] | 98.6 | 106 | 107 | 76.5 | 107 | 99.9 | 108 | 105 |
| Cc1ncc(C[n+]2csc(CCO)c2C)c(N)n1 [Thiamine HCl] | 101 | 107 | 102 | 112 | 99.4 | 104 | 106 | 117 |
| CN(C)/N=N/c1[nH]cnc1C(N)=O [Dacarbazine] | 97.5 | 107 | 110 | 113 | 105 | 106 | 107 | 113 |
| CC(=O)Nc1ccccc1 [Acetanilide] | 96.5 | 98.9 | 100 | 111 | 101 | 94.9 | 98 | 105 |
| CCOC(=O)C1=C(COCCN)NC(C)=C(C(=O)OC)C1c1ccccc1Cl (stereo unspecified) [Amlodipine] | 102 | 101 | 113 | 100 | 107 | 107 | 93.2 | 106 |
| CCOC(=O)[C@H](CCc1ccccc1)N[C@H]1CCCN2CCC[C@@H](C(=O)O)N2C1=O [Cilazapril monohydrate] | 97.6 | 97.3 | 94.1 | 113 | 105 | 106 | 98.7 | 115 |
| CC(C)C(=O)Nc1ccc([N+](=O)[O-])c(C(F)(F)F)c1 [Flutamide] | 108 | 102 | 101 | 38.7 | 98.3 | 101 | 105 | 37 |
| CCCCc1nc(Cl)c(CO)n1Cc1ccc(-c2ccccc2-c2nnn[nH]2)cc1 [Losartan potassium] | 111 | 107 | 114 | 108 | 103 | 108 | 108 | 110 |
| COc1nc(N)nc2c1ncn2[C@@H]1O[C@H](CO)[C@@H](O)[C@@H]1O [Nelarabine] | 113 | 114 | 112 | 112 | 111 | 112 | 108 | 111 |
| CCN(CC)CCOc1ccc(C(=C(Cl)c2ccccc2)c2ccccc2)cc1 [Clomifene citrate] | 101 | 104 | 107 | 35.1 | 111 | 106 | 98.2 | 6.57 |
| Cc1ccc(NC(=O)c2ccc(CN3CCN(C)CC3)cc2)cc1Nc1nccc(-c2cccnc2)n1 [Imatinib] | 101 | 101 | 110 | 107 | 105 | 100 | 98.6 | 111 |
| C[C@H](CCC(=O)O)[C@H]1CC[C@H]2[C@@H]3CC[C@@H]4C[C@H](O)CC[C@]4(C)[C@H]3CC[C@]12C [Lithocholic acid] | 108 | 108 | 108 | 113 | 102 | 113 | 105 | 108 |
| CC(CN(C)C)CN1c2ccccc2CCc2ccccc21 (stereo unspecified) [Trimipramine Maleate] | 103 | 105 | 111 | 111 | 99.2 | 101 | 102 | 94.2 |
| CCCCOc1cc(C(=O)NCCN(CC)CC)c2ccccc2n1 [Dibucaine HCL] | 103 | 107 | 108 | 118 | 109 | 110 | 109 | 118 |
| CC(=O)O[C@@]12CO[C@@H]1C[C@H](O)[C@@]1(C)C(=O)[C@H](O)C3=C(C)[C@@H](OC(=O)[C@H](O)[C@@H](NC(=O)OC(C)(C)C)c4ccccc4)C[C@@](O)([C@@H](OC(=O)c4ccccc4)[C@H]21)C3(C)C [Docetaxel] | 26.9 | 24.1 | 27.2 | 29.3 | 19.3 | 23 | 22.6 | 23.6 |
| O=C(O)Cc1ccccc1Nc1c(Cl)cccc1Cl [Diclofenac Diethylamine] | 103 | 107 | 105 | 113 | 110 | 115 | 120 | 113 |
| Cc1ccc(N(CC2=NCCN2)c2cccc(O)c2)cc1 [Phentolamine mesilate] | 96.2 | 94.7 | 107 | 106 | 102 | 104 | 108 | 115 |
| CCN(CC)C(=S)SSC(=S)N(CC)CC [Disulfiram] | 12.3 | 8.25 | 4.82 | 4.57 | 19.2 | 11.5 | 6.89 | 3.79 |
| Cc1nc2c([nH]1)-c1ccccc1N(C(=O)c1ccc(NC(=O)c3ccccc3-c3ccccc3)cc1)CC2 [Conivaptan HCl] | 100 | 98.8 | 46.4 | 47.7 | 98 | 84.2 | 89.2 | 36.5 |

| Structure (SMILES) | relative cell viability [1] | relative cell viability [2] | relative cell viability [3] | relative cell viability [4] | relative cell viability [5] | relative cell viability [6] | relative cell viability [7] | relative cell viability [8] |
| --- | --- | --- | --- | --- | --- | --- | --- | --- |
| CN(C)CCc1c[nH]c2ccc(CS(=O)(=O)N3CCCC3)cc12 [Almotriptan malate] | 98 | 99 | 97.6 | 91.9 | 98.2 | 103 | 102 | 52.1 |
| Cc1ccc(S(=O)(=O)NC(=O)NN2CCCCCC2)cc1 [Tolazamide] | 101 | 103 | 98.3 | 110 | 102 | 99.1 | 106 | 117 |
| CCCSc1nc(N[C@@H]2C[C@H]2c2ccc(F)c(F)c2)c2nnn([C@@H]3C[C@H](OCCO)[C@@H](O)[C@H]3O)c2n1 [Ticagrelor] | 109 | 115 | 108 | 123 | 108 | 108 | 113 | 111 |
| CC1(C)S[C@@H]2[C@H](NC(=O)[C@H](NC(=O)N3CCNC3=O)c3ccccc3)C(=O)N2[C@H]1C(=O)O [Azlocillin sodium salt] | 102 | 102 | 106 | 110 | 101 | 104 | 112 | 116 |
| O=C(O)[C@H](CC(=O)N1C[C@H]2CCCC[C@H]2C1)Cc1ccccc1 [Mitiglinide calcium] | 108 | 101 | 99.7 | 108 | 101 | 102 | 104 | 110 |
| Nc1nc(F)nc2c1ncn2[C@@H]1O[C@H](COP(=O)(O)O)[C@@H](O)[C@@H]1O [Fludarabine Phosphate] | 115 | 108 | 119 | 113 | 108 | 115 | 119 | 111 |
| Clc1ccc2c(c1)CCc1cccnc1C2=C1CCNCC1 [Desloratadine] | 92.5 | 109 | 102 | 97 | 105 | 97.5 | 104 | 103 |
| CCOC(=O)[C@H](CCc1ccccc1)N[C@@H](C)C(=O)N1C(=O)N(C)C[C@H]1C(=O)O [Imidapril] | 111 | 103 | 99.3 | 115 | 110 | 103 | 104 | 113 |
| Nc1ccc(/N=N/c2ccccc2)c(N)n1 [Phenazopyridine HCl] | 103 | 98.3 | 101 | 112 | 104 | 103 | 114 | 108 |
| CCOC(=O)c1ccc(OC(=O)CCCCCNC(=N)N)cc1 [Gabexate mesylate] | 107 | 105 | 112 | 108 | 101 | 98.9 | 109 | 110 |
| C=CC[N+]1([C@H]2C[C@H]3[C@@H]4CC[C@H]5C[C@H](O)[C@@H](N6CCOCC6)C[C@]5(C)[C@H]4CC[C@]3(C)[C@H]2OC(C)=O)CCCC1 [Rocuronium bromide] | 104 | 105 | 116 | 110 | 104 | 104 | 104 | 107 |
| CNC1CCCN(c2c(F)cc3c(=O)c(C(=O)O)cn(C4CC4)c3c2OC)C1 (stereo unspecified) [Balofloxacin] | 103 | 93.5 | 101 | 107 | 101 | 99.2 | 99.3 | 107 |
| Nc1cc(C(Cl)=C(Cl)Cl)c(S(N)(=O)=O)cc1S(N)(=O)=O [Clorsulon] | 109 | 105 | 107 | 113 | 110 | 115 | 116 | 110 |
| CCOC(=O)OC(C)OC1=C(C(=O)Nc2ccccn2)N(C)S(=O)(=O)c2ccccc21 (stereo unspecified) [Ampiroxicam] | 110 | 102 | 104 | 121 | 101 | 101 | 102 | 120 |
| CC(C)NCC(O)COc1ccc(CCOCC2CC2)cc1 (stereo unspecified) [Betaxolol] | 99.8 | 98.5 | 100 | 101 | 96.4 | 100 | 99.6 | 108 |
| COc1ccc(C[C@@H]2c3cc(OC)c(OC)cc3CC[N@+]2(C)CCC(=O)OCCCCCOC(=O)CC[N@@+]2(C)CCc3cc(OC)c(OC)cc3[C@H]2Cc2ccc(OC)c(OC)c2)cc1OC [Cisatracurium besylate] | 108 | 100 | 107 | 109 | 105 | 103 | 109 | 128 |
| CC(=O)[C@H]1CC[C@H]2[C@@H]3CC=C4C[C@@H](O)CC[C@]4(C)[C@H]3CC[C@]12C [Pregnenolone] | 100 | 103 | 106 | 117 | 101 | 101 | 105 | 107 |
| C[C@]12C=CC(=O)N[C@@H]1CC[C@@H]1[C@@H]2CC[C@]2(C)[C@@H](C(=O)Nc3cc(C(F)(F)F)ccc3C(F)(F)F)CC[C@@H]12 [Dutasteride] | 104 | 106 | 109 | 108 | 105 | 106 | 113 | 99.6 |
| Nc1[nH]cnc2ncnc1-2 [Adenine] | 101 | 97.9 | 98.1 | 109 | 102 | 95.5 | 98.6 | 106 |
| CC(=O)Oc1ccccc1C(=O)O [Aspirin] | 94 | 101 | 90.7 | 110 | 95.4 | 105 | 93.6 | 122 |
| CC[C@]1(O)C[C@@H]2CN(CCc3c([nH]c4ccccc34)[C@@](C(=O)OC)(c3cc4c(cc3OC)N(C)[C@H]3[C@@](O)(C(=O)OC)[C@H](OC(C)=O)[C@]5(CC)C=CCN6CC[C@]43[C@@H]65)C2)C1 [Vinblastine] | 35.3 | 41.6 | 43.5 | 37.2 | 28 | 32.3 | 36 | 35.9 |
